Measurements as given in PubChem BioAssay.
Activity calls are given as the source filed them. Unless noted, how the calls were made is not given here.

Legend:
[1] = test system: Wnt5a (protein binding on small-molecule microarray); assay: Wnt5a binders on small-molecule microarray, primary screen, biophysical, 635/667 nm fluorescence (AID 1142); settings: 635 nm fluorescence, higher = more signal;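 further: fluorescence read at 667 nm with signal to noise per printed feature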
[2] = cell viability in Huh7 cells, primary screen, cytotoxicity control for HCV replication inhibitor project, CellTiter-Glo luminescence, basal, 48 h (AID 1143); settings: Huh7 HCV replicon, higher = more signal, called active from +8 up or from −8 down;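 further: Huh7 hepatoma cells carrying a hepatitis C replication reporter with no stimulus; test concentration not given here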
[3] = P. aeruginosa biofilm formation inhibitors, primary screen, PAO1 strain, BacTiter-Glo luminescence, LB-PBS (AID 1144); settings: 12 h, higher = more signal
[4] = CREB reporter modulators without forskolin, primary screen, cell-based, PC12, CRE-LacZ reporter, unstimulated (AID 1145); settings: no forskolin, luminescence, 4.5 h, higher = more signal, called active from +8 up or from −8 down
[5] = CREB reporter modulators under forskolin, primary screen, cell-based, PC12, CRE-LacZ reporter, forskolin-stimulated (AID 1146); settings: luminescence, 4.5 h, higher = more signal, called active from +8 up or from −8 down;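 further: PC12 cells with 6xCRE LacZ reporter stimulated by forskolin 10 µM; beta-galactosidase reporter signal reflecting CREB driven transcription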
[6] = target: Streptavidin (Streptomyces avidinii) (UniProt P22629); assay: streptavidin binders on small-molecule microarray, primary screen, artefact control for SMM compound annotation, biophysical, 635/667 nm fluorescence (AID 1147); settings: streptavidin binding, higher = more signal;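 further: signal reflects streptavidin binding to arrayed compounds as a control protein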
Chain of Streptavidin (Streptomyces avidinii) (P22629 whole entry, looked up): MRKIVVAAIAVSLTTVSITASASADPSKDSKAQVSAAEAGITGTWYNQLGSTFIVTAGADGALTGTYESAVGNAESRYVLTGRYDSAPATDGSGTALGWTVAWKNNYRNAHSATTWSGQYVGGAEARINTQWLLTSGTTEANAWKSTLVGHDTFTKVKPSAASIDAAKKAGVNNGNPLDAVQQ

[7] = small-molecule binders of probe aInhba, primary screen, biochemical, small-molecule microarray, 635/667 nm fluorescence (AID 1148); settings: higher = more signal;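 further: score merges 667nm spot fluorescence with signal-to-noise for antibody binding to printed compounds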
Torsin-1A (Homo sapiens) [8] = target: Torsin-1A (Homo sapiens) (UniProt O14656); assay: torsin A binders from cell lysate, primary screen, small-molecule microarray, wild-type, 635/667 nm (AID 1149); settings: COS7 hTOR1A-WT lysate, 635 nm fluorescence, higher = more signal
Chain of Torsin-1A (Homo sapiens) (O14656 whole entry, looked up): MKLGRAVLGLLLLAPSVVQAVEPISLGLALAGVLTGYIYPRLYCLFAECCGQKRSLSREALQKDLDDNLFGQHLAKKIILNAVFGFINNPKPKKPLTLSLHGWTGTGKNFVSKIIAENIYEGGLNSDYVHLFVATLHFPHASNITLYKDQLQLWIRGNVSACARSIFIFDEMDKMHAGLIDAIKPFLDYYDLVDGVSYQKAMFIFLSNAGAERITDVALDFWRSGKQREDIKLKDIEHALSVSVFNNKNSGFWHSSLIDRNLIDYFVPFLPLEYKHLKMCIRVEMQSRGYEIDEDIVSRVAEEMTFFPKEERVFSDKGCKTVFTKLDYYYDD

Torsin-1A (Homo sapiens) [9] = target: Torsin-1A (Homo sapiens) (UniProt O14656); assay: small-molecule binders of mutant TOR1A in lysate, primary screen, cell lysate, small-molecule microarray, COS7 lysate, 635/667 nm fluorescence (AID 1150); settings: COS7 hTOR1A mutant lysate, 635 nm fluorescence, higher = more signal;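 further: score pools 667 nm emission and signal to noise measuring lysate protein binding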
[10] = test system: Sonic hedgehog protein (Shh); assay: small-molecule binders of Shh protein, primary screen, biochemical, small-molecule microarray, 635/667 nm fluorescence (AID 1151); settings: small-molecule microarray binding, 635 nm fluorescence; higher = more signal;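 further: Shh protein binding to compounds spotted on small-molecule microarray slides; score combines spot fluorescence intensity with signal-to-noise across triplicate slides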

Compound | composite z-score [1] | z-score [2] | z-score [3] | z-score [4] | z-score [5] | composite z-score [6] | composite z-score [7] | composite z-score (Torsin-1A (Homo sapiens) [8]) | composite z-score (Torsin-1A (Homo sapiens) [9]) | composite z-score [10]
COC(=O)C(CC#Cc1ccc2c(c1)[C@]1(C(=O)N2)[C@H](C(=O)N2CCCCCCC2)[C@H]2C(=O)O[C@H](c3ccccc3)[C@H](c3ccccc3)N2[C@@H]1c1ccc(OCCO)cc1)C(=O)OC | 2.02 | -0.873 (inactive) | 1.02 (inactive) | -0.581 (inactive) | -0.546 (inactive) | 4.12 | 1.97 | 3.57 | 3.65 | 2.05
CO[C@H]1O[C@H](CO)[C@@H](OC(=O)Nc2ccccc2)[C@@H]2OC(=O)[C@@H](Cc3ccccc3)C/C=C/C[C@H](Cc3ccccc3)C(=O)O[C@@H]12 | 0.129 | -0.0611 (inactive) | -0.213 (inactive) | -0.403 (inactive) | -0.656 (inactive) | -0.304 | -0.0719 | 0.433 | 1.93 | 0.591
C[C@]1(C(=O)O)c2ccccc2C(=O)N(Cc2cc(C(F)(F)F)cc(C(F)(F)F)c2)[C@H]1c1ccc(CO)cc1 | 0.0785 | 0.104 (inactive) | -0.518 (inactive) | 0.531 (inactive) | 0.165 (inactive) | 1.41 | 0.0227 | -0.652 | -0.113 | 1.64
CC(C)c1ccc(NN2C(C(O)C3CCCCC3)C=CC3C(=O)N(c4ccccc4)C(=O)C32)cc1 (stereo not given) | 0.283 | -0.575 (inactive) | -1.15 (inactive) | 0.0467 (inactive) | 0.337 (inactive) | 1.88 | 0.0968 | -0.147 | 0.316 | 0.771
COc1ccc(-c2cc3c(c(CCc4ccccc4)n2)[Si](C(C)C)(C(C)C)O[C@H]3c2ccccc2)cn1 | -0.143 | -0.248 (inactive) | -0.113 (inactive) | 4.67 (inactive) | -0.0122 (inactive) | 0.547 | -0.0762 | -0.719 | -0.534 | 0.431
O=C1OCCC/C=C\[C@H]2OC34C=CCN(Cc5ccccc5)C(=O)[C@H]3N(CCO)C(=O)[C@@H]4C12 (stereo not given in full) | 0.0691 | 0.347 (inactive) | -1.38 (inactive) | -0.0899 (inactive) | -0.0501 (inactive) | -1.06 | 0.225 | 1.3 | 0.232 | 1.87
CC[C@@H](O[Si](C#C[Si](C(C)C)(C(C)C)C(C)C)(C(C)C)C(C)C)c1cn([C@H](C)c2ccccc2)nn1 | -0.026 | 0.428 (inactive) | -0.0357 (inactive) | -0.374 (inactive) | 0.266 (inactive) | 0.693 | -0.0044 | 0.398 | 0.458 | 0.634
O=C1O[C@H](c2ccccc2)[C@H](c2ccccc2)N2[C@H]1[C@@H](C(=O)N1CCCCCCC1)[C@]1(C(=O)Nc3ccc(C#CCCO)cc31)[C@H]2c1ccc(O)cc1 | 2.43 | -1.76 (inactive) | -0.575 (inactive) | -0.438 (inactive) | -1.23 (inactive) | 3.86 | 1.84 | 3.62 | 3.34 | 2.36
CCc1cccc(NC(=O)O[C@H]2[C@H](OC(=O)Nc3ccccc3-c3ccccc3)[C@H](OC(=O)Nc3ccccc3-c3ccccc3)[C@@H](OC)O[C@@H]2CO)c1 | 0.947 | -5.67 (inactive) | -1.82 (inactive) | -0.506 (inactive) | -0.238 (inactive) | 0.284 | 0.0345 | 0.762 | 0.875 | 2.18
COc1ccc([Si](C)(C)[C@H]2[C@H](CC(=O)N(CCO)Cc3ccccc3)O[C@@]3(C(=O)N(c4ccccc4)c4ccccc43)[C@@H]2C)cc1 | 0.318 | -7.96 (inactive) | -0.164 (inactive) | 16.4 (active) | -3.89 (inactive) | 0.862 | -0.0986 | 0.0895 | -0.364 | 1.2
CCCCCN1CC=CC23O[C@@H]4/C=C\CCCOC(=O)C4[C@H]2C(=O)N(CCO)[C@@H]3C1=O (stereo not given in full) | -0.243 | -2.03 (inactive) | -2.97 (inactive) | -1.98 (inactive) | -0.508 (inactive) | -0.666 | -0.183 | 0.642 | 1.58 | 0.0256
CC(C)C[C@H]1NC(=O)CNC(=O)[C@@]23C(=O)N[C@@H](Cc4ccccc4)C2[C@H](C)[C@@]2(C)O[C@H]2C3/C=C/C/C=C\CNC1=O (stereo not given in full) | -0.0443 | 0.0643 (inactive) | -0.0124 (inactive) | 0.483 (inactive) | 0.201 (inactive) | -0.185 | -0.0719 | -0.0633 | 0.129 | 1.93
O=C1OC[C@@H](c2ccccc2)n2cc(/C=C/c3ccccc3)cc21 | 0.044 | -4.14 (inactive) | 0.927 (inactive) | 9.55 (active) | -0.54 (inactive) | 0.723 | -0.0933 | -1.43 | -0.565 | 0.319
O=C(c1ccccc1)N1Cc2ccccc2C[C@@]2(N=C(c3ccc(OCCCO)cc3)O[C@H]2c2ccccc2)C1=O | 1.27 | -4.73 (inactive) | -0.191 (inactive) | 0.904 (inactive) | -1.12 (inactive) | 0.491 | 0.0658 | 0.881 | 1.06 | 2.19
C=CCNC(=O)[C@H]1[C@@H]2C(=O)O[C@@H](c3ccccc3)[C@@H](c3ccccc3)N2[C@@H](c2ccc(O)cc2)[C@]12C(=O)Nc1ccccc12 | -0.124 | -0.792 (inactive) | -0.683 (inactive) | -0.195 (inactive) | -0.0955 (inactive) | -0.642 | -0.128 | 0.64 | 0.778 | 0.279
CN1C2C=C(c3ccc(CO)cc3)C(C3C(=O)N(C(N)=O)C(=O)C32)C1C1CC1 (stereo not given) | -0.392 | 0.547 (inactive) | -0.522 (inactive) | -0.35 (inactive) | 0.527 (inactive) | 0.0747 | -0.271 | 0.0973 | 0.0517 | -0.104
COC(=O)[C@H](Cc1ccccc1)N1CC(C)(OC)O[C@@H](Cc2ccccc2)[C@H]1/C=C/C1CC1 (stereo not given in full) | -0.0712 | -0.628 (inactive) | 0.664 (inactive) | 4.13 (inactive) | 1.12 (inactive) | 0.0404 | -0.0762 | 0.256 | 0.269 | 0.0034
OCCCc1cc[n+](Cc2cc3c(cc2Br)OCO3)cc1 | -0.265 | -0.633 (inactive) | 0.0177 (inactive) | -0.374 (inactive) | -0.121 (inactive) | -0.838 | -0.209 | -1.27 | -0.561 | -0.508
CC(C)(C)OC(=O)N1[C@@H](C=C(Br)Br)COC1(C)C | -0.0677 | -2.04 (inactive) | 0.278 (inactive) | -0.104 (inactive) | 0.0695 (inactive) | 0.29 | -0.15 | 0.396 | 0.656 | 0.938
C=CCNC(=O)[C@H]1[C@@H]2C(=O)O[C@@H](c3ccccc3)[C@@H](c3ccccc3)N2[C@@H](c2ccc(OCCO)cc2)[C@]12C(=O)Nc1ccc(C#Cc3ccc(OC)cc3)cc12 | 0.4 | -3.41 (inactive) | -0.832 (inactive) | 0.478 (inactive) | 0.237 (inactive) | 0.918 | 0.165 | 0.44 | 0.471 | 0.974
CCCCC(=C=CC[C@@H](O)c1ccc(OCCO)cc1)CCO | -0.032 | -1.75 (inactive) | 0.234 (inactive) | 7.73 (inactive) | -0.882 (inactive) | -0.217 | 0.0342 | 0.112 | 0.654 | 0.98
C=C(COC)/C(=C/C[C@@H](OC(=O)c1ccncc1)c1ccccc1OCCO)c1cnc2ccccc2c1 | 1.09 | -3 (inactive) | 1.45 (inactive) | 18.2 (active) | 1.24 (inactive) | 1.93 | 0.0422 | 0.113 | 1.15 | 2.07
CC(=O)NCCCC[C@@H]1NC(=O)[C@H]2C[C@@H](C(=O)O)[C@@H](c3cccc(OCCO)c3)N2C1=O | 0.847 | -0.353 (inactive) | -0.814 (inactive) | 1.94 (inactive) | 0.0364 (inactive) | 1.62 | -0.153 | 1.33 | 1.24 | 1.59
CN1C(=O)C2C=CC(C(O)c3ccc(I)cc3)N(N(c3ccccc3)c3ccccc3)C2C1=O (stereo not given) | -0.268 | -0.619 (inactive) | 0.257 (inactive) | -0.136 (inactive) | 0.58 (inactive) | 0.609 | -0.0581 | -0.728 | -0.545 | -0.416
C=C(C(=O)CC[C@H](OC(=O)c1ccccc1-c1ccccc1C(=O)O)c1ccc(OCCO)cc1)C(C)C | 0.686 | -0.723 (inactive) | -1.22 (inactive) | 0.611 (inactive) | 1.09 (inactive) | -0.0151 | 0.0497 | 1.87 | 1.5 | 0.7
CC(CO)N1C(=O)[C@@H]2[C@H]3C(=O)OCC=C[C@H]3OC23C=CCN(c2ccc4ccccc4c2)C(=O)[C@@H]13 (stereo not given in full) | -1.02 | 0.417 (inactive) | 1.19 (inactive) | 0.862 (inactive) | -0.702 (inactive) | -1.06 | -0.128 | -2.15 | -1.05 | -1.19
COCCOC(=O)N1C(=O)[C@@]2(c3ccccc31)[C@H](C(=O)Nc1nc3ccccc3s1)[C@H]1C(=O)O[C@H](c3ccccc3)[C@H](c3ccccc3)N1[C@@H]2c1ccccc1OCCO | 0.0847 | -3.65 (inactive) | -0.457 (inactive) | -0.207 (inactive) | -0.144 (inactive) | 1.39 | 0.379 | 0.282 | 0.781 | 0.733
Cc1ccc(S[C@]2(C(=O)NC(C)C)CC(=O)N(Cc3ccccc3)[C@@H]2c2ccc(CO)cc2)cc1 | -0.394 | -2.19 (inactive) | -1.55 (inactive) | -0.295 (inactive) | 0.12 (inactive) | -0.375 | -0.143 | -1.65 | -1.5 | -0.501
CN1C(=O)C2C(C1=O)C1C=C(CCCO)C2C(C2CC2)N1C (stereo not given) | 0.0748 | -2.56 (inactive) | 0.189 (inactive) | 0.0295 (inactive) | -0.984 (inactive) | -0.45 | 0.0543 | -0.427 | -0.454 | -0.685
